# M18AAP inhibitor: PfM18AAP inhibitors, malaria aminopeptidase, primary screen, biochemical, QFRET, recombinant enzyme; M18 aspartyl aminopeptidase (Plasmodium falciparum 3D7); H-Glu-NHMec fluorogenic cleavage; inhibition, % at 7.35 µM; 1.2% of 290,000 active; AID 1822, 2009;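 active = inhibition above the campaign mean inhibition over all tested compounds plus 3 SD, cut at about 28% in these data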;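 also: 0% = plate median of test compound wells and 100% = 2 mM ZnCl2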
# Platelet DG rel: inhibitors of platelet dense granule secretion, primary screen, cell-based, MLPCN, human platelets; inhibition, %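 (compounds screened at 7.5 µM in platelet-rich plasma)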; human platelet-rich plasma, SFLLRN dense granule ATP release, luminescence; 0.22% of 300,000 active;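 active = mean replicate score, as percent of positive control, at or above 50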
# Rce1 inh: yeast Rce1p protease inhibitors, primary screen, biochemical, fluorescence, cell-free homogeneous | CAAX prenyl protease 2 (Saccharomyces cerevisiae (strain ATCC 204508 / S288c)), Q03530 | yeast membranes, quenched prenylated peptide cleavage fluorescence | calls only | 0.27% of 290,000 active;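 active = fall in fluorescence gain of 50% or more versus controls, with final raw signal at or below 3038400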;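 also: plate controls were neutral control wells for no effect and wells lacking membranes for full effect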
# Target sequence (Q03530 whole entry, looked up): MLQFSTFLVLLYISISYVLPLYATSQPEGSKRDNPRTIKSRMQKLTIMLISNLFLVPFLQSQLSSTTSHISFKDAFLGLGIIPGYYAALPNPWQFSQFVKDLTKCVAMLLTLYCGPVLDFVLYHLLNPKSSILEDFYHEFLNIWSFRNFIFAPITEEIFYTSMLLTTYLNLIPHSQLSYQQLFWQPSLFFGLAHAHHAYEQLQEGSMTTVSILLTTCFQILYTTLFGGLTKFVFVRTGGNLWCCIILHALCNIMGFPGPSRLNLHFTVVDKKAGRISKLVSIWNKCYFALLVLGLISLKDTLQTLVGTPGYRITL
# Granule exo inh: LAMP-1 surface exposure blockers, TALL-104 cells – cell-based, flow cytometry, MLPCN library, primary screen | TALL-104 LAMP-1 surface exposure; cells stimulated with thapsigargin and PMA | inhibition, % at 10 µM | 0.66% of 360,000 active | AID 651702, 2012;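 active = inhibition above about 55%, limit read from the data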
# ABHD5-PLIN5 inh: ABHD5-PLIN5 interaction inhibitors, primary screen, cell lysate, split luciferase complementation, luminescence | Perilipin-5 (Homo sapiens) + 1-acylglycerol-3-phosphate O-acyltransferase ABHD5 (Homo … | Split G. princeps luciferase complementation, 4 h | inhibition, % at 4 µM | 0.78% of 360,000 active | AID 602281, 2012;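 active = inhibition above the mean inhibition across every tested compound plus 3 SD, cut at about 22% in these data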;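 also: 0% = DMSO only wells and the 100% control is not disclosed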
# ABHD5 PLIN5 conf: ABHD5-PLIN5 interaction inhibitors, confirmation, biochemical, luminescence; shares compounds with ABHD5-PLIN5 inh; inhibition, % at 4 µM; 67% of 2,200 active; in the data active = inhibition above about 23%;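 also: 0% = DMSO vehicle wells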
# HNF4 split-luc: HNF4 dimerization inhibitors, counter-screen for ABHD5-PLIN5 interaction inhibitor project, biochemical, split-luciferase complementation, luminescence; shares compounds with ABHD5-PLIN5 inh; inhibition, % at 4 µM; 77% of 2,200 active; AID 651674, 2012;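 active = mean inhibition across replicate wells exceeding the computed hit threshold, cut at about 13% in these data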;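 also: light from luciferase halves that rejoin when HNF4 fusion proteins dimerize; 0% = DMSO only wells and the 100% control is not given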
# An asterisk follows results filed as active; i = inactive; . = no result given. An excerpt weighted towards active compounds, which were near 2.6% of everything screened.
SMILES,M18AAP inhibitor,Platelet DG rel,Rce1 inh,Granule exo inh,ABHD5-PLIN5 inh,ABHD5 PLIN5 conf,HNF4 split-luc
CC(C)(C)C(=O)Nc1ccc(/C=C/C(=O)c2ccco2)cc1,-5.3,-27.5,i,1.9,37.0*,60.8*,44.3*
CCCCOC(=O)CCc1n[nH]c(=O)[nH]c1=O,-4.9,5.5,i,-1.3,1.3,.,.
CC(=Cc1ccccc1)C(=O)c1ccccc1,.,.,.,-6.3,-5.4,.,.
Cc1ccc(CCN2CC(C(=O)N3CCN(c4ccc(F)cc4)CC3)CC2=O)cc1 (stereo not given),4.3,16.7,i,-4.7,-7.5,.,.
COc1ccc(Nc2n[nH]c(C)c2[N+](=O)[O-])cc1,0.1,-11.4,.,1.8,4.3,.,.
COc1ccc(C(=O)/C=C/c2ccccc2)c(OC)c1,3.7,1.3,i,-1.4,26.1*,41.7*,28.1*
O=[N+]([O-])c1ccc(N=Nc2ncc[nH]2)cc1,16.3,-0.6,i,78.6*,29.9*,57.5*,52.1*
CCOC(=O)c1c(C)n(C)c2cc([N+](=O)[O-])c(O)c([N+](=O)[O-])c12,10.4,-1.1,i,3.1,-2.9,.,.
COCCCNC(=O)c1cccc(OC)c1OC,-9.8,4.9,i,2.7,-0.3,.,.
COCCOc1ccc(C(F)(F)F)cc1NC(=O)c1ccc(C(F)(F)F)cc1,0.1,-13.2,i,-0.6,10.1,.,.
CCCCC1C(=O)N(c2ccccc2)N(c2ccc(O)cc2)C1=O (stereo not given),.,.,.,21.8,96.6*,82.2*,100.3*
CC(C)C(NS(=O)(=O)c1ccccc1)C(=O)OCc1cc([N+](=O)[O-])cc2c1OCOC2 (stereo not given),4.8,-10.7,i,-1.8,44.9*,3.8,6.0
O=C(O)/C=C/C(=O)c1ccc2c(c1)NC(=O)CO2,-26.5,7.7,i,-2.3,90.1*,90.9*,104.8*
O=C(O)c1ccc(N/N=C/C2=C(N3CCOCC3)C(=C\c3ccccc3)/CC2)cc1,17.1,1.7,i,3.2,25.0*,16.9,42.4*
Cc1c(OC(C)C(=O)NCCCN2CCOCC2)ccc2c3c(c(=O)oc12)CCCC3 (stereo not given),0.8,-2.8,i,0.0,-12.6,.,.
COc1ccc(C(C(=O)NCc2ccccc2)n2c(=O)c(-c3ccco3)nc3ccccc32)cc1 (stereo not given),.,.,.,0.5,72.3*,77.8*,42.0*
COc1ccc(Br)cc1/C=C/C(=O)c1ccc(NC(C)=O)cc1,1.8,.,.,0.0,27.0*,85.5*,81.3*
O=C(O)C1C2C=CC(C2)C1C(=O)Nc1ccc2c(c1)OCCO2 (stereo not given),-1.3,-1.6,i,1.8,4.9,.,.
CCn1c(SCC(=O)Nc2ccc(NC(=O)c3ccco3)c(OC)c2)nc2ccccc2c1=O,-11.9,-6.4,i,-0.2,2.7,.,.
Cc1ccc(OCC(=O)N/N=C\c2ccc(O)c([N+](=O)[O-])c2)c([N+](=O)[O-])c1,8.6,-4.2,i,-2.4,2.1,.,.
COc1cc(C(=O)Nc2ccc3nc(N4CCN(C)CC4)cc(C)c3c2)cc(OC)c1OC,-0.4,-10.2,i,16.1,3.6,.,.
CCC(C)NCCOCCOc1ccc(Cl)c2ccccc12 (stereo not given),-4.2,0.9,i,10.8,29.7*,14.9,1.5
O=C(/C=C/c1ccco1)OCC(=O)c1ccc(OC(F)F)cc1,.,.,.,-4.4,5.2,.,.
COc1ccccc1Cc1c(-c2ccc(C#N)cc2)nc2c(Cl)cc(C(F)(F)F)cn12,.,.,.,-2.1,-10.2,.,.
C=C1C(=O)C23C(O)C1CCC2C12COC3(O)C(O)C1C(C)(C)CCC2O (stereo not given),.,.,.,0.1,96.0*,88.1*,105.9*
SMILES,M18AAP inhibitor,Platelet DG rel,Rce1 inh,Granule exo inh,ABHD5-PLIN5 inh,ABHD5 PLIN5 conf,HNF4 split-luc
CC1CCN(S(=O)(=O)c2ccc(NC(=O)Cc3ccccc3)cc2)CC1,-3.0,-7.2,i,1.4,33.3*,49.9*,-3.8
CC(=O)Oc1ccc(C23c4ccccc4C2(OC(C)=O)c2cc(OC(C)=O)ccc23)cc1 (stereo not given),.,.,.,-10.4,98.8*,101.6*,53.2*
Cc1cc(C)n2cc(CSCc3ccco3)nc2n1,10.3,-4.4,i,-2.9,2.3,.,.
CCc1ccccc1NC(=O)CN(C)Cc1c(O)ccc2ccccc12,-0.6,-3.6,.,20.3,23.7*,45.7*,87.5*
O=C1NC[C@H](CCCCN2CCN(CC3CCCCC3)C(=O)C2=O)N(CC2CCCCC2)C1=O,.,.,.,0.7,-7.9,.,.
N#Cc1ccccc1OCC(=O)N1CC(=O)Nc2ccccc21,.,.,.,12.9,-3.7,.,.
Cc1sc(C(C2C(=O)CC(C)(C)CC2=O)C2C(=O)CC(C)(C)CC2=O)cc1[N+](=O)[O-],7.0,-0.7,i,73.0*,56.5*,91.9*,88.9*
O=S(=O)(/C=C/C=C/S(=O)(=O)c1ccccc1)c1ccccc1,.,.,.,19.0,89.7*,91.2*,110.6*
Cc1ccc(CNC(=O)CC2(CC3=NS(=O)(=O)c4ccccc4N3)CCCC2)cc1,7.6,3.1,i,1.8,-0.4,.,.
COc1ccc(C2CC(c3cccs3)=Nc3ccccc3S2)cc1 (stereo not given),24.6,0.4,i,-1.0,59.5*,-3.9,-10.6
COc1cc2c(cc1OC)C(=O)C(Br)CC2 (stereo not given),.,.,.,100.4*,82.4*,5.4,15.6*
CN(C)C(=O)COc1ccc(C(=O)/C=C/c2cccnc2)cc1,-2.2,3.0,i,3.5,27.7*,51.8*,45.7*
S=C(Nc1ccccc1)NC1CCN(Cc2ccccc2)CC1,1.8,0.4,i,-5.5,-0.4,.,.
CCCC(=O)NC(c1cccc([N+](=O)[O-])c1)c1ccc2cccnc2c1O (stereo not given),.,.,.,-5.2,28.7*,26.1*,0.4
COc1ccc(OCC(=O)OC(C)CN2CCCCC2)cc1 (stereo not given),-1.2,2.2,.,-3.4,3.4,.,.
O=S(=O)(Nc1ncccn1)c1ccc(NC(=S)Nc2ccc(Cl)cc2)cc1,-16.7,-8.6,i,0.1,-6.1,.,.
CN1CCN(CC#CCn2c3ccccc3c3ccccc32)CC1,-4.9,-0.3,i,1.6,23.2*,11.5,1.4
Cc1cc(C(F)(F)F)c2c(N)c(C(=O)NCc3ccc(Cl)cc3)sc2n1,.,.,.,-1.4,-5.7,.,.
Cc1cc(C)c(S(=O)(=O)c2ccc(Cl)cc2)c(Cl)n1,-4.9,10.4,i,-4.1,1.9,.,.
CCN(C(=O)Cn1c(=O)oc2cc(S(=O)(=O)N3CCCC3)ccc21)c1ccc(OC)cc1,-3.8,-7.1,i,-3.9,-5.0,.,.

# Compound activity: PubChem BioAssay, several laboratories
